# Results from PubChem BioAssay AID741 (SRMLSC, 2007).
# Inconclusive results are not listed. Calls of active or inactive are those of the source. Cut-off read from the data, not from the text of the source: active = toxicity enhancement factor above about 0.054; inconclusive = between about 0.00067 and that limit; inactive = weaker than that.
# Experiment: MRP-overexpressing cell chemosensitization – dose response (AID 741)
# Details: MRP-overexpressing cells, viability with/without cytotoxic drug; slope difference: measured here: slope difference tox minus reversal, stronger effect = higher value; toxicity enhancement factor: stronger effect = higher value; viability: measured here: viability series, compound alone, at 10 µM, stronger effect = lower value
SMILES,slope difference,toxicity enhancement factor,viability [%]
O=C(CSc1nnnn1-c1ccccc1)N1CCc2ccccc21,-1.04,-0.0102 (inactive),85.8
COc1ccc(N2C(N)=C(C#N)C(c3cccnc3)C3=C2CC(C)(C)CC3=O)cc1 (configuration not stated),2.07,0.0615 (active),63
COc1ccc(C(c2nnnn2C(C)(C)C)N2CCN(c3nc4ccccc4s3)CC2)cc1OC (configuration not stated),-1.39,-0.0199 (inactive),71.9
CN1C(C(=O)Nc2ccccn2)=C(O)c2ccccc2S1(=O)=O,-0.409,-0.0045 (inactive),92.3
CC(C)Cc1ccc(C(C)C(=O)O)cc1 (configuration not stated),-0.62,-0.0059 (inactive),93.7
O=C(COc1ccccc1)N1CCN(c2ncnc3c2cnn3-c2ccccc2)CC1,-0.402,-0.0084 (inactive),53.8
COc1cc(/C=C/C(=O)CC(=O)/C=C/c2ccc(O)c(OC)c2)ccc1O,-2.01,-0.0391 (inactive),24.1
CC(C)(C)C(=O)[C@@H]1[C@@H]2C(=O)N(C3CCCCC3)C(=O)[C@@H]2[C@H]2c3ccccc3C=CN12,2.83,0.061 (active),85.2
Cc1ccc(N2C(N)=C(C#N)C(c3cccnc3)C3=C2CCCC3=O)cc1 (configuration not stated),2.44,0.0726 (active),62.7
CC(C(=O)O)c1cccc(C(=O)c2ccccc2)c1 (configuration not stated),-1.03,-0.0105 (inactive),92.4
O=C(Cc1cccs1)N1CCC(c2nc3c(nnn3Cc3ccccc3Cl)c(=O)[nH]2)CC1,-0.454,-0.0052 (inactive),82.5
CC(=O)Nc1ccc(S(=O)(=O)NCCC(=O)NCCc2ccc(F)cc2)cc1,0.0009,0 (inactive),87.3
N#Cc1ccc(CSc2nnc(-c3cccs3)n2-c2ccccc2)cc1,-0.904,-0.0117 (inactive),79
Cc1ccc(-n2ncc3c(N4CCN(c5ccccc5)CC4)ncnc32)c(C)c1,-1.27,-0.037 (inactive),27.4
COc1ccc(C(=O)Nc2nc3ccccc3[nH]2)cc1OC,-0.0153,-0.0002 (inactive),87.3
CC(=O)Oc1cccc2c1C(=O)c1c(OC(C)=O)cc(C(=O)O)cc1C2=O,-1.12,-0.0114 (inactive),89.5
C=CCOc1nc2c(c(=O)n(C)c(=O)n2C)n1Cc1c(Cl)cccc1Cl,-0.654,-0.0108 (inactive),63.6
CC(C(=O)O)c1ccc(N2Cc3ccccc3C2=O)cc1 (configuration not stated),-0.182,-0.0019 (inactive),98.6
O=C(O)c1ccc(-n2nnnc2SCc2ccccc2)cc1,-0.76,-0.0082 (inactive),88.7
CCOc1nc2c(c(=O)n(C)c(=O)n2C)n1Cc1ccccc1Cl,-0.531,-0.0077 (inactive),71
Cc1ccc(Cn2c(N3CCCCCC3)nc3c2c(=O)[nH]c(=O)n3C)cc1,-0.91,-0.0097 (inactive),88.2
CC1=NN(C(N)=S)C(=O)C1N=Nc1ccccc1C (configuration not stated),-0.556,-0.0057 (inactive),92.1
Cc1ccc(-c2nc3ncccn3c2NC2CCCCC2)o1,2.81,0.0632 (active),79.5

SMILES,slope difference,toxicity enhancement factor,viability [%]
CC1(C)CC(=O)C2=C(C1)N(c1ccccc1)C(N)=C(C#N)C2c1ccccc1 (configuration not stated),3.21,0.108 (active),73.3
C=CCSc1nnc2n(CCc3ccccc3)c(=O)c3c4c(sc3n12)COC(C)(C)C4,3.35,0.116 (active),71
Cc1cccc(Cn2c(NCC(C)O)nc3c2c(=O)n(C)c(=O)n3C)c1 (configuration not stated),-0.509,-0.0055 (inactive),93.7
Cc1ccc(N2C(N)=C(C#N)C(c3cccnc3)C3=C2CC(C)(C)CC3=O)cc1 (configuration not stated),2.48,0.0915 (active),57.5
COc1ccc2cc(C(c3nnnn3C(C)(C)C)N3CCc4ccccc4C3)c(=O)[nH]c2c1 (configuration not stated),-0.322,-0.0045 (inactive),76.3
CC1CN(c2nc3ccccn3c(=O)c2/C=C(\C#N)S(=O)(=O)c2ccccc2)CC(C)O1 (configuration not stated),3.36,0.0581 (active),93.3
COc1ccc(N2C(=O)C(Cl)=C(N3CCCC3)C2=O)cc1,-0.145,-0.0016 (inactive),91.8
Clc1cnc(N/N=C/c2cccs2)c(Cl)c1,-0.68,-0.0069 (inactive),96.8
O=C(O)c1ccccc1O,-0.779,-0.0072 (inactive),100
O=C(CSc1nnc(CN2CCOCC2)n1-c1ccc(Cl)cc1)Nc1cc(Cl)ccc1O,2.56,0.0702 (active),67.3
CC1(C)CC(=O)C2=C(C1)N(c1ccccc1)C(N)=C(C#N)C2c1cccnc1 (configuration not stated),2.68,0.105 (active),60
COCC(C)OC(=O)C(C#N)c1nc2ccccc2nc1N1CCN(Cc2ccccc2)CC1 (configuration not stated),-0.109,-0.0013 (inactive),89.3
Cn1ccnc1-c1nc2ccccc2[nH]c1=O,-0.138,-0.0015 (inactive),92.3
Cc1oncc1C(=O)Nc1ccc(C(F)(F)F)cc1,-0.34,-0.0035 (inactive),96.5
Cc1cccc2cc(CN(Cc3nnnn3C3CCCCC3)C3CCCC3)c3nnnn3c12,3.91,0.117 (active),74.2
CCOC(=O)/C(C#N)=C/c1cc(C)n(-c2ccc(C)cc2)c1C,-0.0151,-0.0003 (inactive),63.7
Cc1ccc(CN(C(=O)c2ccco2)C(C(=O)NC2CCCC2)c2ccc(N3CCOCC3)cc2)cc1 (configuration not stated),2.19,0.0523 (active),72.9
Cc1ccc(/C=N/Nc2ncc(Cl)cc2Cl)s1,-0.555,-0.0071 (inactive),70.4
Cc1nc(N2CCN(C)CC2)c2sc(=S)n(-c3ccccc3)c2n1,2.3,0.0596 (active),64
CCOC(=O)Nc1ccc(S(=O)(=O)Nc2nccc(C)n2)cc1,-0.237,-0.0025 (inactive),97.4
COC(=O)c1ccccc1NC(=O)c1cccs1,-0.205,-0.0023 (inactive),87.5
CCOc1ccccc1Nc1nc(N)nc(CN(C)C2CCCCC2)n1,-0.105,-0.0012 (inactive),92.2
Cc1ccc(Cl)c(Nc2ccccc2C(=O)O)c1Cl,-0.97,-0.0098 (inactive),92.5

SMILES,slope difference,toxicity enhancement factor,viability [%]
Cc1ccc(/C=N/Nc2nc(Cl)c(Cl)cc2Cl)s1,-0.0549,-0.0006 (inactive),99.8
CCOC(=O)c1c(C)[nH]c(N=Nc2ccc(C)cc2)c1C,-0.597,-0.006 (inactive),98.7
C=CCN1C(=O)/C(=C2/Sc3ccccc3N2C)SC1=Nc1c(C)n[nH]c1C,4.41,0.241 (active),66.9
O=C(NCc1ccccn1)c1cn(CCc2ccccc2)nn1,-0.117,-0.0012 (inactive),97.1
c1ccc(N2CCN(c3ccccc3)C2c2ccncc2)cc1,3.19,0.0739 (active),82.9
Cc1cc(C)cc(OCc2nnc(SCC(=O)c3ccc(Br)cc3)o2)c1,-0.893,-0.0094 (inactive),92.3
O=C(c1ccccc1)c1ccc2n1CCC2C(=O)O (configuration not stated),-0.0977,-0.001 (inactive),106
COc1ccccc1Nc1nc(N)nc(CN2CCOCC2)n1,-0.589,-0.0058 (inactive),98.2
COC(=O)Nc1ccc(S(=O)(=O)N2c3ccccc3CCC2C)cc1 (configuration not stated),-2.95,-0.0581 (inactive),20.1
CCOC(=O)N1CCC(Nc2c(Nc3cccc(CC)c3)c(=O)c2=O)CC1,5.23,0.268 (active),73.6
CS(=O)(=O)Nc1ccc([N+](=O)[O-])cc1Oc1ccccc1,-0.667,-0.0071 (inactive),97.8
O=C1CCCC2=C1C(c1cccs1)n1nc(SCc3ccccc3F)nc1N2 (configuration not stated),2.51,0.0631 (active),69.6
CSc1cccc(NC(=O)C2CCN(S(C)(=O)=O)CC2)c1,-0.244,-0.0028 (inactive),94.7
COc1ccc(/C=C/C(=O)Nc2ccccc2C(=O)O)cc1OC,-1.07,-0.0098 (inactive),95.7
CN1C(=O)C(CC(=O)Nc2ccc3c(c2)Cc2ccccc2-3)N(C)C1=O (configuration not stated),-0.0851,-0.0009 (inactive),94.5
CCN(C(=O)c1cn(C)c(=O)c2cc(OC)c(OC)cc12)c1cc(OC)ccc1OC,4.18,0.129 (active),77.9
CCCNc1nc2c(c(=O)n(C)c(=O)n2C)n1Cc1ccc(F)cc1,-0.107,-0.0012 (inactive),92.8
c1ccc2c(c1)nc1n2CN(Cc2ccc3c(c2)OCO3)CN1,-0.301,-0.0032 (inactive),85.8
O=C(NCCCn1ccnc1)c1sc2cccc(F)c2c1Cl,-0.0975,-0.001 (inactive),96.9
CCCc1cc(Nc2c(C)n(C)n(-c3ccccc3)c2=O)n2c(nc3ccccc32)c1C#N,4.27,0.0896 (active),97.6
CCCNS(=O)(=O)c1ccc(NC(=O)c2ccccn2)cc1,-0.0969,-0.001 (inactive),99.5
CCCn1c(=O)[nH]c(=O)c2[nH]cnc21,-0.568,-0.0054 (inactive),101
CCCCC1C(=O)N(c2ccccc2)N(c2ccccc2)C1=O,-0.496,-0.0047 (inactive),101
